Screens: PubChem BioAssay, National Center for Advancing Translational Sciences (NCATS)
This is a sample that favours compounds with a hit; in the whole collection about 9% have one here.
HPGD inh: blocks human HPGD enzyme activity. P15428. hit rate 4.3% among 150,000. Potency, µM, without a hit: top-dose activity change, negative = inhibition, actives largely listed as inhibitors. purified HPGD, NADH fluorescence kinetic, PGE2 substrate; note: potency is the fitted concentration of half-maximal effect
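NADH formation kinetics: reaction with 30 uM PGE2 and 1 mM NAD+ (final), 20 nM enzyme, Tris-HCl pH 8 with Tween 20, after 15 min compound preincubation at room temperature. Fluorescence change, last versus first of five reads.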
IMPase inh: cell-permeable inhibitors of inositol monophosphatase (IMPase); inhibition (IP1 accumulation), % at 46.1 µM; P97697; CHO-M1 cells, IP1 accumulation, HTRF TR-FRET ratio; AID 901; 120,000 tested, under 10 active; active = well fitted curve in the direction sought with a large enough effect in the signal ratio, not every such curve was filed as active; inconclusive = small, poorly fitted or top-dose-only effect, or a change in a side signal; inactive = no such curve, though single readings can be large or run the other way; the % refers to the signal ratio;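 note: cells stimulated with carbachol in lithium chloride buffer; plate controls were DMSO basal wells for no effect and reference inhibitor wells for full effect; higher means more IMPase inhibition seen as more IP1 and lower FRET ratio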
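Carbachol-driven Gq signalling in CHO-M1 cells (2000/well) generates IP1. Compounds that block IMPase raise IP1 and so reduce the FRET signal from Eu-anti-IP1 and d2-IP1 after a 10 min room-temperature lysis.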
ALDH1A1 block: inhibitors of human aldehyde dehydrogenase 1A1. hit rate 7.3% among 220,000. Potency, µM (top dose mostly 75.3 µM), for the others: top-dose activity, negative = inhibition, usual class: inhibitors. Purified ALDH1A1, NADH fluorescence, propionaldehyde substrate. P00352;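 note: potency is the fitted concentration of half-maximal effect; plate controls were no enzyme wells and a reference inhibitor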
Target sequence (P00352 whole entry, looked up): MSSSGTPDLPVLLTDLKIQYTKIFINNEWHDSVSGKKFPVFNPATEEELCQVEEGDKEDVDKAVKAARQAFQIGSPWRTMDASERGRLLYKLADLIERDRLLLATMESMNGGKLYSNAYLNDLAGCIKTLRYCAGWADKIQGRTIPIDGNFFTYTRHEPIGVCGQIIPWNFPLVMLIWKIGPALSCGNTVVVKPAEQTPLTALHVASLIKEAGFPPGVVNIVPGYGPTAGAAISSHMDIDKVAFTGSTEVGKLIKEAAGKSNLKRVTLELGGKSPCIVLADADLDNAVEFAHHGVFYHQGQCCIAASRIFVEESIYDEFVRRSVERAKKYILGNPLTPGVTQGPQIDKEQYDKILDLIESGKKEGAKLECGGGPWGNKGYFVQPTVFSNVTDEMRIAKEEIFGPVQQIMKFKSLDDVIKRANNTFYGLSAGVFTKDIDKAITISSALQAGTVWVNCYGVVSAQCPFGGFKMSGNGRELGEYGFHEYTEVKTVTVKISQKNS
Active calls of the source: *; ? = inconclusive; . = not tested or not shown; [ ] = dose if it differs, or a comment. Unless noted, calls come from the whole dose curve; as a rule, active = well fitted inhibition curve with a large enough effect (not every such curve was filed as active); inconclusive = small, poorly fitted or top-dose-only effect, or another doubt; inactive = no such curve, though single readings can be large or run the other way. Unless noted, % is set by controls: 0 for no effect and ±100 for the full control effect.

SMILES | HPGD inh | IMPase inh | ALDH1A1 block
O=C(NC(=S)NCCc1ccccc1)c1ccco1 | . | 0 | 9%
O=C(CCN1C(=O)C2C3CCC(C3)C2C1=O)Nc1ccc(Br)cc1 (stereo unspecified) | -9% | . | ?
Cc1cc(C)c(S(=O)(=O)NCC23C=CC(O2)C2C(=O)N(c4ccccc4)C(=O)C23)c(C)c1 (stereo unspecified) | 35µM* | 1 | 2.5µM*
O=C(CCS(=O)(=O)c1ccc(Cl)cc1)N1CCN(S(=O)(=O)c2cccs2)CC1 | -17% | -2 | ?
CCN(C(=O)CCc1nc(-c2ccccc2F)no1)c1cc(OC)ccc1OC | 22µM* | 2 | ?
COc1ccc(NC(=O)C2CC(=O)n3ncnc3N2)cc1 (stereo unspecified) | -7% | -3 | 3%
CCOC(=O)c1nnn(-c2nonc2N)c1-c1ccccc1 | -6% | 6 | -6%
CC(=C1C(=O)c2ccccc2C1=O)N1CCC(C(N)=O)(N2CCCCC2)CC1 | -4% | 0 | 20µM*
COc1ccc(NC(=O)COC(=O)c2ccc(S(=O)(=O)N(C)c3ccccc3OC)cc2)cc1OC | . | . | 2%
CCOc1ccc(NC(=O)Cn2c(=O)n(-c3ccc(C)cc3)c(=O)c3cc(OC)c(OC)cc32)cc1 | . | 3 | .
O=C(C[n+]1cc(Br)cc(Br)c1)c1cccc([N+](=O)[O-])c1 | . | . | 4µM*
CCOC(=O)c1nnn(CC(=O)N2N=C(c3ccccc3)CC2c2ccccc2)c1C(=O)OCC (stereo unspecified) | ? | 3 | 9%
CCCCn1c(=O)n(CC(=O)Nc2ccc(OC)c(Cl)c2)c(=O)c2c1nc(CO)n2CCC | -3% | -3 | ?
Cc1ccc(C(=O)CNc2ccccc2C)cc1 | -10% | . | 11µM*
CC(=O)c1cccc(NC(=O)C2C(c3ccccc3)C2(Cl)Cl)c1 (stereo unspecified) | . | . | -1%
CCCn1ncc(CN2CCN(CCc3ccccc3)C(CCO)C2)c1C (stereo unspecified) | . | . | 7%
O=C(CSc1nc2ccc(Cl)cc2[nH]1)c1ccc2c(c1)OCO2 | -16% | 13 | 18µM*
COc1ccc(CC(=O)OCC(=O)Nc2ccc(N3CCOCC3)cc2)cc1 | . | . | 25µM*
CC1(C)CC(=O)C2=C(C1)N(c1ccc(F)cc1)C(=O)C2(NC(=O)c1ccccc1F)C(F)(F)F (stereo unspecified) | -7% | . | 24%
COc1ccc(-c2nc(C3CCCCC3)no2)cc1OC | ? | 8 | 22µM*
Cc1nnc(NC(=O)C2CCCN(c3ncccn3)C2)s1 (stereo unspecified) | -13% | -7 | 1%
COc1cc(NC(=S)N2CCN(CCO)CC2)c(OC)cc1Cl | . | . | 5%
O=C(O)CCCNC(=O)CC1S/C(=N/N=C/c2ccccc2O)NC1=O (stereo unspecified) | . | . | 5%
BrC(=C\c1ccccc1)/C=N/Nc1nc(N2CCOCC2)nc(N2CCOCC2)n1 | 16µM* | . | 0%
O=C1CCCC=C1[C@@H](O)COCc1ccccc1 | . | . | -7%[13.5 µM]
SMILES | HPGD inh | IMPase inh | ALDH1A1 block
CCOC(=O)N1CCN(C(=O)c2ccc3c(=O)n(-c4ccc(OC)cc4OC)c(=S)[nH]c3c2)CC1 | -11% | 5 | -8%
CSc1ccc(S(=O)(=O)NCCSc2ccccn2)cc1 | -7% | 1 | -7%
COc1cc(OC)cc(-n2nnnc2SCC(=O)NCCc2ccc(OC)c(OC)c2)c1 | . | . | -3%
C=CCN(CC=C)C(=S)Nc1ccc2nsnc2c1 | . | . | 11µM*
CC(=O)/C(=N/Nc1cccc(Cl)c1)N1CCOCC1 | -27% | 9 | 13µM*
Cc1ccc(NC2=C(CC(=O)O)C(c3ccccc3)N(c3ccc(C)cc3)C2=O)cc1 (stereo unspecified) | -15% | 4 | ?
CCn1c(C(=O)N2CCc3ccccc3C2)cc2oc3ccccc3c21 | ? | -6 | ?
Oc1c(C=NCc2ccc(F)cc2)[nH]c2ccc(Br)c(Cl)c12 | ? | -11 | 4.5µM*
Cc1ccccc1NC(=S)NCc1ccc(Cl)cc1 | 16µM* | . | ?
Cc1ccc(S(=O)(=O)N2CCCC2c2nc3ccccc3s2)cc1 (stereo unspecified) | 0% | 7 | 0%
CC1CCN(C(=O)COc2ncnc3ccccc23)CC1 | . | . | -6%
CC1CCN(S(=O)(=O)c2ccc(C(=O)N3CCN(c4ccccc4F)CC3)cc2)CC1 | . | . | -3%
Cc1ccccc1CNC(=O)C(C)N(c1ccccc1)S(C)(=O)=O (stereo unspecified) | . | 9 | .
COc1ccccc1NS(=O)(=O)c1ccc(Cl)c(NC(=S)NC(=O)C2CCCC2)c1 | -8% | . | ?
COc1ccc(C(=S)NCS(=O)(=O)c2ccc(C)cc2)cc1 | 25µM* | . | 22µM*
CN(Cc1cccs1)C(=O)/C=C/c1ccccc1[N+](=O)[O-] | . | . | 3.2µM*
Cc1noc(/C=C/Nc2ccc(F)cc2F)c1[N+](=O)[O-] | . | . | 1.3µM*
NS(=O)(=O)c1cccc(NC(=O)CN2CCc3ccccc32)c1 | . | . | 7.9µM*
Cc1ccc2nc(C)c(C(=O)NN=C3CCCCCC3)n2c1 | . | . | 7.9µM*
O=C(COC(=O)c1cccnc1Cl)NCc1cccs1 | . | . | 2%
CCCNC(=O)OC[C@@H]1O[C@H](CCO/N=C(\C)CCN2CCCc3nc(C)c(C)cc32)C=C[C@@H]1Oc1ccc(OC)cc1 | . | . | 0%[13.5 µM]
COc1cc(Cn2c(=O)sc3ccccc32)ccc1OCCC(C)C | . | 3 | .
Cc1ccc(-n2nc(C)cc2N)c(C)c1 | . | . | 6%
COCCOC(=O)C1=C(C)OC(N)=C(C#N)C1c1ccc2c(c1)OCO2 (stereo unspecified) | 32µM* | 3 | 13µM*
CC(=O)c1cccc(NC(=O)N2CCCC2C(=O)Nc2ccc3c(c2)OCO3)c1 (stereo unspecified) | . | . | -4%
SMILES | HPGD inh | IMPase inh | ALDH1A1 block
CCOc1ccccc1Nc1nc(-c2sc(NC(=O)c3ccc([N+](=O)[O-])cc3)nc2C)cs1 | -3% | -2 | 0.79µM*
NC(=S)N/N=C/C=C/c1ccccc1 | -19% | . | -4%
CCC(C(=O)NN1C(=O)c2ccccc2C1=O)c1ccccc1 (stereo unspecified) | . | . | -2%
CCOn1c(=O)c(-c2cccc3ccccc23)[n+]([O-])c2ccccc21 | . | . | 22µM*
CCCCC(=O)NCCNC(=O)c1cc(OCC(F)(F)F)ccc1OCC(F)(F)F | -7% | -8 | 6%
Cc1ccc(C2C(C#N)=C(N)Oc3c2sc2ccccc32)o1 (stereo unspecified) | ? | 4 | ?
COc1cc(C2C(C#N)=C(N)OC3=C2C(=O)CC(C)(C)C3)cc([N+](=O)[O-])c1O (stereo unspecified) | . | . | -6%
NC(=O)C1(N2CCCCC2)CCN(C(=O)CCCn2c(=O)[nH]c3ccsc3c2=O)CC1 | -7% | 0 | 2%
CCOC(=O)c1c(NC(=O)CS(=O)(=O)c2cn(CC)c3ccccc23)sc2c1CCCC2 | -19% | . | 13µM*
COc1ccc(C(=O)N2CCC(C(=O)O)CC2)cc1 | -3% | 7 | -6%
Cc1ccccc1NC(=O)NC1(C(=O)N2CCOCC2)CCCCC1 | . | . | 3%
CCOc1ccc(-c2nn(-c3ccccc3)cc2C2NC(=O)NC(C)=C2C(=O)OC(C)C)cc1C (stereo unspecified) | . | 4 | .
